# The list is not random: actives were taken first. Their share in the collection is about 2.5%.
# UHRF1 binding = UHRF1 methylated DNA binding inhibitors, primary screen, counter-screen for MBD2 inhibitor project, biochemical, TR-FRET, human UHRF1, single concentration; E3 ubiquitin-protein ligase UHRF1 (Homo sapiens), Q96T88; UHRF1 binding to methylated oligo; inhibition, % at 4.4 µM; actives 0.75% (n = 370,000); AID 687016, 2013; in the data active means inhibition above about 21%;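 further: UHRF1 SRA domain binding a hemimethylated CpG hairpin DNA probe; 0% = median of test compound wells and 100% = reference inhibitor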
# MBD2 inh = inhibitors of MBD2 binding to methylated DNA, primary screen, biochemical, TR-FRET, DNA-binding domain, human; Methyl-CpG-binding domain protein 2 (Homo sapiens), Q9UBB5; MBD2 binding to methylated oligonucleotide; inhibition, % at 4.4 µM; actives 0.31% (n = 370,000); AID 686964, 2013; in the data active means inhibition above about 13%
# PRMT1 FP inh = PRMT1 methyltransferase inhibitors, primary screen, biochemical, fluorescence polarization; actives 1.3% (n = 370,000); Protein arginine N-methyltransferase 1 (Homo sapiens), Q99873; recombinant PRMT1, activity-based probe fluorescence polarization; inhibition, % at 2.79 µM;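 active means inhibition above about 21% made by adding two undisclosed values, limit read from the data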
# Target sequence (Q99873 whole entry, looked up): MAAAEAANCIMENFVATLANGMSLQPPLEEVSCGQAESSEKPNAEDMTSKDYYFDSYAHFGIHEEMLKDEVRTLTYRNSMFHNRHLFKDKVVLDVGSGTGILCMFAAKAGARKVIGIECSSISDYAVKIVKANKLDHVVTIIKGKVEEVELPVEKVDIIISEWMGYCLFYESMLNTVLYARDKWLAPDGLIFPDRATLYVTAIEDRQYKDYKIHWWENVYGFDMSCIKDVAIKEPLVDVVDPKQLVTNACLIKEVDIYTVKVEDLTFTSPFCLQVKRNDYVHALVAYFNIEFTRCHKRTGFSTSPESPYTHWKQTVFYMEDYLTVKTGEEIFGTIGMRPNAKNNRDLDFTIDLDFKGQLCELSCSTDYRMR
# LEDGF integ inh = blockers of LEDGF/p75-dependent integrase strand transfer – biochemical, TR-FRET, high throughput, primary screen | inhibition, % at 3.7 µM | TR-FRET IN-LEDGF/p75 DNA integration, Eu/Cy5 | HIV-1 integrase (with human LEDGF/p75) | actives 0.64% (n = 370,000);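 active means inhibition above the screen-wide mean plus 3 SD, cut at about 13% in these data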;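 further: signal is the Cy5 over europium emission ratio at 671 and 618 nm; 0% = plate median of compound wells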
# IN multimer act = HIV-1 IN multimer formation enhancers, counter-screen for LEDGF/p75 integration inhibitor project, biochemical, TR-FRET | shares compounds with LEDGF integ inh | TR-FRET HIV-1 integrase multimerization | activation, % at 7.7 µM | actives 17% (n = 2,000) | AID 1053131, 2014; in the data active means activation above about 8.9%
# TR-FRET interf = TR-FRET optical interference artefacts, confirmation, artefact control for LEDGF/p75-dependent integration inhibitor project, biochemical, HIV-1 IN multimerization; shares compounds with LEDGF integ inh; TR-FRET optical interference counterscreen; inhibition, % at 7.7 µM; 2,000 tested, under 10 active;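 active means inhibition above the mean over all tested compounds plus 3 SD, which no compound reached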;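 further: 0% = integrase with antibodies and DMSO and 100% = antibodies without integrase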
# LEDGF integ conf = inhibitors of HIV-1 IN-LEDGF/p75 DNA integration, confirmation, biochemical, TR-FRET; inhibition, % at 3.7 µM; TR-FRET LEDGF/p75-dependent HIV-1 integration; actives 36% (n = 2,000); shares compounds with LEDGF integ inh; AID 1053136, 2014; in the data active means inhibition above about 14%
# Active calls of the source: *; · = not tested or not shown.
SMILES,UHRF1 binding,MBD2 inh,PRMT1 FP inh,LEDGF integ inh,IN multimer act,TR-FRET interf,LEDGF integ conf
COC(=O)C1=C(C)N(CC(C)C)C(=S)NC1c1ccc(-c2ccccc2)cc1 (configuration not stated),1,-3,-6,-1,·,·,·
Cn1c(=O)c2c(-c3ccccc3)n(-c3ccc(N)cc3)cc2n(C)c1=O,15,-2,17,40*,7,-26,11
COC1=CC(=O)c2c(ccc3ncnc(N)c23)C1=O,6,-6,5,53*,7,-26,73*
CCCCCC(=O)N1C[C@H](O)[C@@H](n2cc(C3CC3)nn2)C[C@@H]1c1ccc(OC)cc1,2,5,1,-2,·,·,·
CCOC(=O)c1cnc2c(ccc3ccccc32)c1N,0,-2,1,60*,8,-40,-1
COc1ccc(-c2csc3nc(C(C)(C)C)oc(=O)c23)cc1OC,4,-3,-1,16*,7,-27,8
CCOc1cc(NC(=S)Nc2cccc(OC)c2)c(OCC)cc1NC(=O)C(C)C,2,-2,9,0,·,·,·
CCc1ccccc1NC(=O)CNC(=O)c1cc(C2CC2)nc2c1cnn2C(C)C,17,10,2,-3,·,·,·
COC(=O)C1C(O)=C(C=Nc2ccc(N)cc2)C(=O)CC1(C)C (configuration not stated),4,-4,3,40*,2,-12,-6
CN1CCN(C2=C(Cl)C(=O)c3ccccc3C2=O)CC1,16,-1,18,34*,3,-12,73*
CCOc1cc(N2CCOCC2)c(OCC)cc1NC(=O)CSc1ncccn1,-2,0,-2,-3,·,·,·
CCN(CC)S(=O)(=O)c1ccc(C(=O)NC(=S)N2CCN(c3ccccc3O)CC2)cc1,-4,-3,12,-3,·,·,·
COc1cc(C(=O)Nc2nc(C)cc(C)n2)cc(OC)c1OC,1,0,0,59*,0,0,-6
Cc1ccccc1OCC(=O)N(Cc1ccco1)c1c(N)n(Cc2ccccc2)c(=O)[nH]c1=O,-1,-7,0,6,·,·,·
O=c1cc(-c2ccc(O)c(O)c2)oc2cc(O)cc(O)c12,-9,-6,4,42*,15*,-78,88*
Cc1ccc(N2C(=O)CCC2(C(N)=O)c2ccccc2)cc1 (configuration not stated),-1,1,-2,-2,·,·,·
Cc1cccc(N2CCN(C(=O)CN3CCOc4ccccc43)CC2C)c1 (configuration not stated),-2,-5,6,-2,·,·,·
Cc1nnc(N/N=C/c2ccccc2O)n1N,10,9,-5,59*,-1,4,-10
CCOc1cc(/C=N/Nc2nnc(C)n2N)ccc1O,6,-5,2,66*,1,-3,-4
COC(=O)C1CN(C2CC2)CCS(=O)(=O)N1Cc1cn(Cc2ccc(C)cc2)nn1 (configuration not stated),11,0,-1,2,·,·,·
Cc1ccc(S(=O)(=O)N2CCOCC2)cc1NC(=O)CSc1ccc(Cl)cc1,-1,0,-2,-1,·,·,·
Cn1c(SCCc2ccc([N+](=O)[O-])cc2)nccc1=O,2,3,-1,60*,0,0,0
CCOC(Cn1cc([N+](=O)[O-])c(=O)[nH]c1=O)OCC,-3,-2,-4,4,·,·,·
O=C(O)c1ccc(/C=N/Nc2ccc(Cl)nn2)cc1,1,3,0,21*,1,-5,1
O=C(CCl)Nc1ccc(S(=O)(=O)NC2=NCCCCC2)cc1,4,2,-1,17*,-1,3,-3
SMILES,UHRF1 binding,MBD2 inh,PRMT1 FP inh,LEDGF integ inh,IN multimer act,TR-FRET interf,LEDGF integ conf
COc1ccc(NC(=S)Nc2cc(C)[nH]n2)cc1Cl,0,2,15,1,·,·,·
O=C(O)c1ccc(S(=O)(=O)c2ccc3c(c2)C(=O)N(c2ccc(O)cc2)C3=O)cc1,6,-9,19,16*,2,-8,7
COC(=O)[C@]1(Sc2ccccc2)CC(=O)N[C@@H]1c1ccccc1,-2,-7,0,4,·,·,·
CCC(C)(C)NC(=O)C(c1cccc(OC)c1OC)N(C(=O)CCC(=O)Nc1cc(C)on1)C(C)C (configuration not stated),0,-5,1,16*,-1,3,-14
O=C(c1ccc(Cl)c(S(=O)(=O)N2CCOCC2)c1)N(Cc1ccco1)Cc1cccs1,2,-2,7,-6,·,·,·
COCCCNC(=O)/C(C#N)=C/c1ccc(OCC(=O)O)c(OC)c1,34*,7,7,17*,23*,-115,36*
CCC(=O)c1ccc(OCC(O)Cn2cnc3ccccc32)cc1 (configuration not stated),2,3,1,36*,11*,-57,-3
Cc1cccc(NC(=O)c2ccccc2SCc2ccc(F)cc2)n1,-4,-2,-1,53*,1,-4,-7
O=C(NCc1ccco1)c1cc2ccc(O)cc2oc1=O,8,-2,3,30*,20*,-99,19*
Cn1c(=O)c2ccccc2n(Cc2cccc(F)c2)c1=O,4,0,-1,21*,1,-3,-1
CC1CCCN(C(=O)CSc2nnc3ccccn23)C1 (configuration not stated),5,5,5,5,·,·,·
CC1=NNC(=O)C1CCC(=O)N/N=C/c1ccc(Cl)cc1 (configuration not stated),3,1,1,-5,·,·,·
O=C1C2C3C=CC(C3)C2C(=O)N1CCCCCCN1C(=O)C2C3C=CC(C3)C2C1=O (configuration not stated),-1,3,-1,0,·,·,·
CCc1nnc(N/N=C/c2c(F)cccc2Cl)n1N,7,-2,0,57*,0,2,-6
Clc1cccc(-c2ccc(C=Nc3ccc(N4CCOCC4)cc3)o2)c1,-2,-1,2,24*,8,-40,9
COc1ccc(CC(=O)O/N=C(\N)Cc2cccc3ccccc23)cc1,-1,0,2,14*,-1,3,-1
O=C(O)/C=C/C(=O)N1Cc2cc3ccccc3nc2C1,8,10,14,19*,0,-1,3
Cc1ccc(S(=O)(=O)NC(=O)C2(C)CCN2C(=O)C2CCCCC2)cc1 (configuration not stated),-2,3,-3,-3,·,·,·
CC1(OC(=O)c2ccc(Cl)nc2)C(=O)C=C2C=C3CCCN3C=C2C1=O (configuration not stated),13,-1,12,18*,8,-42,42*

# Bioassay records deposited in PubChem BioAssay by The Scripps Research Institute Molecular Screening Center.
